# Compound activity: PubChem, National Center for Advancing Translational Sciences (NCATS)
# Only some compounds are listed: those with a hit (about 3.7% of all), similar ones and a draw of the others.
# GPR32 ag: qHTS for Agonists of Human Resolvin D1 Receptor DRV1; Probable G-protein coupled receptor 32 (Homo sapiens), O75388; CHO-K1 GPR32 beta-arrestin PathHunter luminescence, 90 min; zero percent set by DMSO-only wells; activation, % at 76.9 µM; 48,000 compounds, 2.5% hits; AID 1346428, 2018;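 active = activation of at least 60% and not above a set upper limit, about 1 call in 100 departs from these limits; inconclusive = activation of 40% to 60%, or above that upper limit; inactive = activation under 40%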; note: 0% is about no effect
# Target sequence (O75388 whole entry, looked up): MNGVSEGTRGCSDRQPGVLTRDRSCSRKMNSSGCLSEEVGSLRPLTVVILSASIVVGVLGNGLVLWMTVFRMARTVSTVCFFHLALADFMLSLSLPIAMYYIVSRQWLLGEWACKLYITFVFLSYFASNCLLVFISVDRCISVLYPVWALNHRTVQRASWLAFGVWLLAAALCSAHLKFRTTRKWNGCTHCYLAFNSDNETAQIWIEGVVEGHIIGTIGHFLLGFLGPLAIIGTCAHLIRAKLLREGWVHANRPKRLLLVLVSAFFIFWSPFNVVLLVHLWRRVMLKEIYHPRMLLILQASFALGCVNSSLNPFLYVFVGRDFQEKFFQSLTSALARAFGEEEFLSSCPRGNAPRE
#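 Engineered CHO-K1 line co-expressing GPR32-ProLink and EA-beta-arrestin. Compound treatment lasted 90 min at 37 °C. Luminescence was recorded after 1 h with substrate at ambient temperature, relative to DMSO basal wells.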
# HTT promoter inh: Primary qHTS for Identification of Small Molecule Inhibitors of Huntingtin Promoter Activity | 48,000 compounds, 0.93% hits | Potency, µM (top dose mostly 57.5 µM), without a hit: at the highest dose activity change, negative = inhibition, hits mostly inhibitors | AID 1508623, 2021 | HEK293 HTT promoter firefly luciferase reporter, 24 h; note: potency is the fitted concentration of half-maximal effect; nearly all actives have a fitted effect of over 50% in size
#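 Quantitative HTS used concentration series of up to 57.5 uM final on HEK293 luciferase reporter cells, 24 h at 37 degrees C. Readout was Dual-Glo firefly luminescence.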
# HTT-AS promoter: Primary qHTS for Identification of Small Molecule Activators of Huntingtin-Antisense Promoter Activity; HEK293 HTT-AS promoter firefly luciferase reporter, 24 h; response scale: percent change from vehicle, -100% = no light; Potency, µM (titrated, usually from 57.5 µM), inactives show at the top dose activity change, positive = activation, hits mostly activators; 48,000 compounds, 0.24% hits; AID 1508624, 2021; note: potency is the fitted concentration of half-maximal effect; nearly all actives have a fitted effect of over 55% in size
#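 HEK293 cells carrying firefly luciferase reporters were seeded at 2,500 per well in Opti-MEM and cultured for 24 h. They were then treated with compounds at up to 57.5 uM final for 24 h at 37 degrees C before Dual-Glo luminescence readout.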
# Active calls of the source: *; ? = inconclusive; . = no result shown; [ ] = dose if it differs, or a comment. Unless noted, calls come from the whole dose curve; as a rule, active = well fitted curve in the direction sought with a large enough effect; inconclusive = small, poorly fitted or top-dose-only effect, or another doubt; inactive = no such curve, though single readings can be large; an effect the other way counts as inactive or inconclusive.
SMILES,GPR32 ag,HTT promoter inh,HTT-AS promoter
COc1cccc2cc(-c3nc4ccc(C)cc4[nH]3)c(=O)oc12,12,63%,0.32µM*
Cc1cc(C)c(S(=O)(=O)NCCc2sc(-c3cccnc3)nc2C)c(C)c1,69*,-26%,-20%
Cc1c(C(=O)OC2CCCCCC2)[nH]c2c1C(=O)CC(c1ccc(Cl)cc1)C2 (stereo unspecified),-6,6%,-9%
COc1ccc(CNC(=O)CCc2c(C)c3cc4c(C)coc4cc3oc2=O)cc1,68*,.,.
CCOC(=O)c1cccc(NC(=O)c2cc3cc4cc(OC)ccc4nc3s2)c1,101*,8%,-9%
CC[C@H]1OC(=O)[C@H](C)[C@@H](O[C@H]2C[C@@](C)(OC)[C@@H](O)[C@H](C)O2)[C@H](C)[C@@H](O[C@@H]2O[C@H](C)C[C@H](N(C)C)[C@H]2O)[C@](C)(O)C[C@H](C)C(=NOCOCCOC)[C@H](C)[C@@H](O)[C@]1(C)O,.,-12%,-18%
O=C(NC1CCCC1)c1cc(Nc2cccc(C(F)(F)F)c2)nc2ccccc12,96*,-13%,-16%
CCCOc1ccc(Oc2nc(NC)nc(N3CCOCC3)n2)nn1,-10,0%,-15%
Cc1noc(C)c1S(=O)(=O)Nc1ccc(C(=O)Nc2ccc(Br)cc2)cc1,95*,?,-31%
CCn1c(=O)sc2cc(NS(=O)(=O)c3ccc(C)cc3)ccc21,61*,?,-27%
CN(Cc1ccccc1)c1ccc(-c2nc(-c3ccccn3)no2)cc1[N+](=O)[O-],30,-8%,?
O=C(COc1ccc(F)cc1)Nc1ccc2nc(SCCOc3ccccc3)sc2c1,26,-14%,-18%
Cc1cc(Nc2ncnc3ccc(-c4ccc(CNCCS(C)(=O)=O)o4)cc23)ccc1Oc1ccn2ncnc2c1,.,?,-44%
CN(C)CCC=C1c2ccccc2COc2ccc(CC(=O)O)cc21,.,11%,9%
COC(=O)c1ccccc1NS(=O)(=O)c1cc2c3c(c1)CC(=O)N3CCC2,-8,-22%,-7%
CCC(C)NC(=O)Cn1c(=O)n(Cc2ccc(C(=O)NCc3ccc(C)cc3)cc2)c(=O)c2ccccc21 (stereo unspecified),-12,-14%,-16%
Cc1ccccc1-c1noc(-c2ccc(N3CCOCC3)c([N+](=O)[O-])c2)n1,-9,15%,?
Cc1ccc(C(C)(O)c2nc3ccccc3s2)c(C)c1 (stereo unspecified),.,-8%,-14%
CN[C@@H]1C[C@H]2O[C@@](C)([C@H]1OC)n1c3ccccc3c3c4c(c5c6ccccc6n2c5c31)C(=O)N[C@H]4O,.,?,-56%
COc1ccc(CCNc2ncnc3c2cnn3-c2cc(Cl)ccc2C)cc1,48,?,-37%
Cc1ccc(C(C)OC(=O)C2(C)CCC(C(=O)O)C2(C)C)cc1 (stereo unspecified),-2,1%,1%
COc1ccc(-c2nc3ccccc3s2)cc1NC(=O)c1ccc(C#N)cc1F,7,-5%,-10%
COc1ccc(Cl)cc1NC(=O)CSc1nnc(C)n2c1cc1sccc12,0,2%,-2%
CCOc1ccc(-c2ncnn2-c2sc3c(c2C#N)CCCCC3)cc1,102*,-5%[11.5 µM],15%
CCN(CCCNC(=O)c1cc2cc3ccc(OC)cc3nc2s1)c1ccccc1,96*,-15%,-16%
SMILES,GPR32 ag,HTT promoter inh,HTT-AS promoter
CCN(CC)CCOc1ccc(C(=C(Cl)c2ccccc2)c2ccccc2)cc1,.,-9%,24µM*
OC[C@H]1O[C@@H](n2cnc3c2NC=NC[C@@H]3O)C[C@H]1O,.,-9%,-21%
C#C[C@]1(OC(C)=O)CC[C@H]2[C@@H]3CCC4=C/C(=N/O)CC[C@@H]4[C@H]3CC[C@@]21CC,31,?,-51%
CN(C)CCOc1cc(-c2cn[nH]c2)ccc1NC(=O)C1COc2ccccc2O1 (stereo unspecified),.,-19%,-42%
CON(C)C(=O)N1N=C(c2cc(F)ccc2F)S[C@]1(CCCN)c1ccccc1,.,-22%,-30%
c1ccc2c(c1)CCc1ccccc1N2,119*,10%,12%
CCOC(=O)c1cccc(Nc2c3c(nc4ccccc24)CCC3)c1,78*,?,-39%
Cc1ccc(Nc2nc(-c3ccccc3)nc3ccccc23)cc1,?,-29%,-29%
CCCCn1c(=N)n(CCOc2ccccc2OC)c2ccccc21,65*,?,-35%
COc1cccc(CCNc2ncnc3c2nnn3C)c1,10,?,-8%
O=C(COc1ccccc1)Nc1nnc(SCc2cc(=O)c3ccccc3[nH]2)s1,?,?,-37%
C/C(=C(\CCO)SS/C(CCO)=C(\C)N(C=O)Cc1cnc(C)nc1N)N(C=O)Cc1cnc(C)nc1N,35,6%,-5%
